This passage reports activity results from PubChem BioAssay.

For experiment [1], the target named is Tumor necrosis factor receptor superfamily member 10B (Homo sapiens) (UniProt O14763). The experiment in a line: caspase-8 TRAIL sensitization, hit retest, confirmation, cell-based, NB7+caspase-8, with/without TRAIL, luminescence panel (AID 651596). The settings on record: NB7 neuroblastoma + caspase-8, TRAIL sensitization, luminescence viability, with TRAIL, mean of runs, at 10 µM, stronger effect = higher value.
Chain of Tumor necrosis factor receptor superfamily member 10B (Homo sapiens) (O14763 whole entry, looked up): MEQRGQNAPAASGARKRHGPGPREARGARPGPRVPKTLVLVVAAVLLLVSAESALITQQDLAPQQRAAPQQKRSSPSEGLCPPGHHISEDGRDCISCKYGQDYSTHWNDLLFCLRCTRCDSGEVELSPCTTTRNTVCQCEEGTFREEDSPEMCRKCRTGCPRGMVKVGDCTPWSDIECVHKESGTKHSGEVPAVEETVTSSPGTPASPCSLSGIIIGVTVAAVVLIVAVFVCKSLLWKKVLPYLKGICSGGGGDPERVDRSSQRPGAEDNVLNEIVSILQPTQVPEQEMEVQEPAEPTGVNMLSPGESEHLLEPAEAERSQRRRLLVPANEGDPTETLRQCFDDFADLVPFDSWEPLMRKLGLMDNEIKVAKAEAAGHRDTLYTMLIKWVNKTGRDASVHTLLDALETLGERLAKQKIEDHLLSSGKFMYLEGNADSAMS

Test in experiment [2]: as above
The settings on record: NB7 neuroblastoma + caspase-8, without TRAIL, luminescence viability, without TRAIL, mean of runs, at 10 µM.

On to `COc1ccc(C2C(C(=O)N3CCC(C)CC3)c3ccccc3C(=O)N2C)cc1` (configuration not stated), for which the activity in experiment [1] came to 67.2%; in experiment [2], 68.5%.
Turning to `NC(=O)c1ccccc1NC(=O)/C=C/c1ccccc1`, the activity in experiment [1] is 67.8%; in experiment [2] it was 70.7%.
`Cc1onc(-c2c(F)cccc2Cl)c1C(=O)Nc1nc2ccccc2[nH]1`: the activity was 31.9% in experiment [1] and 30.2% in experiment [2].
For `O=C(Nc1cccc(O)c1)c1noc2c1CCc1ccccc1-2`, in that order: 76.6% and 67.1%.
For `O=S(=O)(c1ccc2c(c1)C(=NO)c1cc(S(=O)(=O)N3CCCCC3)ccc1-2)N1CCCCC1`, in that order: 98.8% and 99.3%.
For `COc1ccc(NC(=O)c2cc3ccc(O)cc3o/c2=N\O)cc1`, in that order: 77.8% and 77.1%.
Consider `CCc1cc2c(COC(=O)CCNS(=O)(=O)c3cccc(C(F)(F)F)c3)cc(=O)oc2cc1O`, for which the activity in experiment [1] was found to be 23.9%; in experiment [2], 3.52%.
On the same counts, the results for `C/C(=N\Nc1nc2ccccc2s1)c1cccs1` are 52.8% and 30.2%.
For `CCOc1cc(/C=N/N=C(/N)c2nonc2N)cc(Br)c1OCc1ccc(Cl)cc1`, in that order: 30.7% and 37.3%.
For `Nc1c(N(CCC2=CCCCC2)C(=O)COc2ccc(F)cc2Cl)c(=O)[nH]c(=O)n1Cc1ccccc1`, in that order: 88.3% and 79.4%.
With `CCOC(=O)c1c(C)oc2c(F)c(F)c(F)c(F)c2c1=O`, the activity in experiment [1] and in experiment [2] was 99.2% in each case.
With `CSc1ncccc1C(=O)OCC(=O)c1cc(C)n(CC2CCCO2)c1C` (configuration not stated), the activity in experiment [1] worked out at 44%; in experiment [2], 23.6%.
In the case of `O=C(Nc1ccccn1)c1ccc(-c2ccccc2)cc1`, the activity worked out at 87.6% in experiment [1] and 88.4% in experiment [2].
For `O=C(Nc1nc2ccccc2[nH]1)c1ccc([N+](=O)[O-])cc1`, in that order: 53.4% and 35%.
For the molecule `N/C(CCS(=O)(=O)c1ccc(Cl)cc1)=N\OC(=O)c1ccc(Cl)cc1`, the activity was 98.2% in experiment [1] and 93.3% in experiment [2].
On the same counts, the results for `Cc1ccc(C(=O)OCn2ncc(Cl)c(Cl)c2=O)cc1` are 100% and 100%.
On the same counts, the results for `C#CCN(C[C@@H]1[C@@H](OC(=O)NCCCCCC)[C@@H](OC(=O)NCCCCCC)Cn2c(=O)ccc(=O)n21)S(=O)(=O)c1ccc(C)cc1` are 96.2% and 92.3%.
On the same counts, the results for `CCOC(=O)CSc1nc(-c2ccncc2)ccc1C#N` are 55.8% and 55.1%.
As for `N#Cc1nc(Nc2cccc(Cl)c2)c2ncn(C3CCCC3)c2n1`, the figures for the activity in experiment [1] and in experiment [2] were 76.7% and 57.3%, respectively.
For `NC(=O)c1ccccc1N/C=C/C(=O)c1ccccc1`, the activity in experiment [1] was found to be 73.4%; in experiment [2], 58.9%.
On the same counts, the results for `CCN1CCC(O)(/C=C/c2ccc(C(C)C)cc2)C(C(=O)/C=C/c2ccc(C(C)C)cc2)C1` (configuration not stated) are 87.8% and 82.8%.
On the same counts, the results for `FC(F)(F)c1cc(Cl)c2nc(-c3ccccc3)cn2c1` are 65% and 76.1%.
On the same counts, the results for `Clc1ccccc1CSc1nc2ccncc2[nH]1` are 79% and 79.3%.
Consider `COn1c(SCc2ccccc2)nc2ccccc2c1=O`, for which the figures for the activity in experiment [1] and in experiment [2] were 65.3% and 59.9%, respectively.
Regarding `COc1ccc(Nc2nc(N)nc(CCl)n2)cc1`, the activity in experiment [1] amounted to 99.1%; in experiment [2], 98.3%.
For `O=C(Nc1nc(-c2ccccn2)cs1)C12CC3CC(CC(O)(C3)C1)C2`, in that order: 66.8% and 78.4%.
As for `Cc1ccc(-c2cnn(-c3ccccc3)c2N)cc1`, the activity was 78.6% in experiment [1] and 77% in experiment [2].
On the same counts, the results for `CCOC(=O)c1sc(NC(=O)c2ccccc2OC)nc1C` are 26.1% and 31.9%.
For the molecule `O=[N+]([O-])c1cc(S(=O)(=O)C(F)(F)F)ccc1Sc1nc2ccccc2[nH]1`, the values for the activity in experiment [1] and in experiment [2] were 33.1% and 94.2%, respectively.
Take `Brc1ccc(-c2nnc3sc(CN4CCC5(CC4)OCCO5)cn23)cc1`: the activity in experiment [1] worked out at 68.3%; in experiment [2], 61.4%.
On the same counts, the results for `C=CCn1c(C)cc(C(=O)CN2C(=O)c3ccccc3C2=O)c1C` are 60.2% and 57.3%.
On the same counts, the results for `CSc1nnc(NC(=O)c2nc(S(=O)(=O)Cc3ccccc3F)ncc2Cl)s1` are 80.3% and 58.1%.
For `CC(C)c1ccc(/C=c2\sc3n(c2=O)C(N)=C(C#N)C(c2ccc(C(C)C)cc2)C=3C(N)=O)cc1` (configuration not stated), in that order: 76.7% and 77.9%.
With `CCCCCC(=O)N1C[C@H](n2cc(COC(=O)c3ccccc3)nn2)[C@@H](O)C[C@@H]1c1ccc(Cl)cc1`, the activity in experiment [1] came out at 72.6%; in experiment [2], 61%.
For `C/C(=N\NC(=O)c1ccccn1)c1ccc(Cl)cc1`, in that order: 44% and 46%.
On the same counts, the results for `CCOc1cccc(C(=O)Nc2ccc3[nH]ncc3c2)c1` are 61% and 67%.
For `CC(C)c1ccc(NC(=O)Nc2nc(C(N)CCc3ccccc3)cs2)cc1` (configuration not stated), in that order: 86.8% and 98.2%.
`CCC(C)c1ccc2oc(-c3ccc(NC(=O)Cn4cnc5c(=O)n(C)c(=O)n(C)c54)cc3)nc2c1` (configuration not stated): the activity in experiment [1] is 85.3%; in experiment [2], 66.9%.
On the same counts, the results for `CC(=O)Nc1cc(-c2cccc(C(=O)NCCN(C)C)c2)cn2c(-c3cccc(C(F)(F)F)c3)cnc12` are 65.3% and 89.8%.
For `Brc1ccc(-c2cn3ccccc3n2)cc1`, in that order: 50.8% and 62.2%.
For `Cc1cnc(NC(=O)c2ccc(OCC3CCCO3)cc2)s1` (configuration not stated), in that order: 93.3% and 94.7%.
For `C[C@@H](NC(=O)c1ncn2c1c(=O)[nH]c1ccc(Br)cc12)c1ccccc1`, the figures for the activity in experiment [1] and in experiment [2] were 20.2% and 13%, respectively.
For `O=C(Nc1cccc(O)c1)c1cc(-c2ccccc2Cl)on1`, in that order: 82.2% and 78%.
For `c1csc(-c2nnc(-c3ccc(N4CCOCC4)cc3)o2)c1`, in that order: 56.9% and 54.2%.
For `OC(c1cc(-c2cccc(Cl)c2)nc2ccccc12)C1CCCCN1` (configuration not stated), in that order: 71.2% and 82.1%.
Take `CCc1ccc(-c2cc3c(=O)n(CC(=O)NCCCN4CCC(Cc5ccccc5)CC4)nc(C)n3n2)cc1`: the activity in experiment [1] worked out at 55.9%; in experiment [2] it was 71.5%.
